Experimental data published in PubChem BioAssay (NCATS).
Inconclusive results are not listed. Activity calls are given as the source filed them. Calls follow the shape of the dose curve; as a rule, active = well fitted cell-killing curve with a large enough effect; inconclusive = small, poorly fitted or top-dose-only effect, or effect the other way; inactive = flat fitted curve, though single readings scatter.

What was measured:
Experiment in all cases: Primary qHTS to identify gynecologic anti-cancer compounds using libraries of approved drugs and bioactive compounds (AID 1345084); also: nearly all actives have a fitted effect of over 55% in size
C33A = conditions: Gynecologic cancer cell panel viability, ATPlite luminescence, 48 h; series mostly up to 57.5 µM
Outline: (§1)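 Five-point cytotoxicity, 48 h drug exposure at 37 C, 5% CO2, on cells seeded 16 h beforehand. ATP content read by ATPlite luminescence.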

CAOV3 = conditions: Gynecologic cancer cell panel viability, ATPlite luminescence, 48 h; series mostly up to 57.5 µM
Outline: as §1

CASKI = conditions: Gynecologic cancer cell panel viability, ATPlite luminescence, 48 h; series mostly up to 57.5 µM
Outline: as §1

Es-2 = conditions: Gynecologic cancer cell panel viability, ATPlite luminescence, 48 h; series mostly up to 57.5 µM
Outline: as §1

HeLa = conditions: Gynecologic cancer cell panel viability, ATPlite luminescence, 48 h; series mostly up to 57.5 µM
Outline: as §1

Hek293T = conditions: Gynecologic cancer cell panel viability, ATPlite luminescence, 48 h, control line for the selectivity index; series mostly up to 57.5 µM
Outline: as §1

JEG-3 = conditions: Gynecologic cancer cell panel viability, ATPlite luminescence, 48 h; series mostly up to 57.5 µM
Outline: as §1

OV90 = conditions: Gynecologic cancer cell panel viability, ATPlite luminescence, 48 h; series mostly up to 57.5 µM
Outline: as §1

PA-1 = conditions: Gynecologic cancer cell panel viability, ATPlite luminescence, 48 h; series mostly up to 57.5 µM
Outline: as §1

SKOV3 = conditions: Gynecologic cancer cell panel viability, ATPlite luminescence, 48 h; series mostly up to 57.5 µM
Outline: as §1

Tov-21-G = conditions: Gynecologic cancer cell panel viability, ATPlite luminescence, 48 h; series mostly up to 57.5 µM
Outline: as §1

Tov112D = conditions: Gynecologic cancer cell panel viability, ATPlite luminescence, 48 h; series mostly up to 57.5 µM
Outline: as §1
% is scaled to controls: 0 for no effect and ±100 for the full control effect.

Nc1ncnc2c1C(=O)N(c1ccc(C3CCC(CC(=O)O)CC3)cc1)CCO2 (stereo not given)
inactive: Potency (C33A) | Potency (CAOV3) | outcome (CASKI) | Potency (Es-2) | Potency (HeLa) | Potency (Hek293T) | Potency (JEG-3) | Potency (OV90) | Potency (PA-1) | Potency (SKOV3) | Potency (Tov-21-G) | Potency (Tov112D)

C=C1CC2C3(C)C(O)CC(=O)C(C)(C)C3C(O)C(OC(C)=O)C2(C)C2C(=O)OC(C)(C(=O)OC)C(=O)C12C (stereo not given)
inactive: Potency (C33A) | Potency (CAOV3) | outcome (CASKI) | Potency (Es-2) | Potency (HeLa) | Potency (Hek293T) | Potency (JEG-3) | Potency (OV90) | Potency (PA-1) | Potency (SKOV3) | Potency (Tov-21-G) | Potency (Tov112D)

CC(C)[C@@H](C(=O)O)N1Cc2c(cc(O)c3c2O[C@]2(C3)[C@H](C)CCC3C(C)(C)[C@H](O)[C@H](O)C[C@@]32C)C1=O (stereo not given in full)
inactive: Potency (C33A) | Potency (CAOV3) | outcome (CASKI) | Potency (Es-2) | Potency (HeLa) | Potency (Hek293T) | Potency (JEG-3) | Potency (OV90) | Potency (PA-1) | Potency (SKOV3) | Potency (Tov-21-G) | Potency (Tov112D)

C=C1C(=O)OC[C@H]2C(C(=O)O)=CC3CC(C)(C)C[C@@]132 (stereo not given in full)
inactive: Potency (C33A) | Potency (CAOV3) | outcome (CASKI) | Potency (Es-2) | Potency (HeLa) | Potency (Hek293T) | Potency (JEG-3) | Potency (OV90) | Potency (PA-1) | Potency (SKOV3) | Potency (Tov-21-G) | Potency (Tov112D)

CC(C)CC(=O)O[C@@H]1O[C@H](CO)[C@@H](O[C@H]2O[C@H](C)[C@@H](N[C@H]3C=C(CO)[C@@H](O[C@H]4O[C@H](CO)[C@@H](O[C@H]5O[C@H](CO)[C@@H](O[C@H]6O[C@H](CO)[C@@H](O)[C@H](O)[C@H]6O)[C@H](O)[C@H]5O)[C@H](O)[C@H]4O)[C@H](O)[C@H]3O)[C@H](O)[C@H]2O)[C@H](O)[C@H]1O
inactive: activity change, negative = cytotoxicity (C33A) 5.03% [at 11.6 µM] | activity change, negative = cytotoxicity (CAOV3) 1.97% [at 11.6 µM] | activity change, negative = cytotoxicity (CASKI) 2.85% [at 11.6 µM] | activity change, negative = cytotoxicity (Es-2) -3.07% [at 11.6 µM] | activity change, negative = cytotoxicity (HeLa) -0.344% [at 11.6 µM] | activity change, negative = cytotoxicity (Hek293T) 4.85% [at 11.6 µM] | activity change, negative = cytotoxicity (JEG-3) 0.194% [at 11.6 µM] | activity change, negative = cytotoxicity (OV90) 4.33% [at 11.6 µM] | activity change, negative = cytotoxicity (PA-1) -1.75% [at 11.6 µM] | activity change, negative = cytotoxicity (SKOV3) 18.6% [at 11.6 µM] | activity change, negative = cytotoxicity (Tov-21-G) 2.23% [at 11.6 µM] | activity change, negative = cytotoxicity (Tov112D) -0.277% [at 11.6 µM]

CC1(C)Oc2ncnc(N)c2N=C1c1ccc(C2CCC(CC(=O)O)CC2)cc1 (stereo not given)
inactive: Potency (C33A) | Potency (CAOV3) | outcome (CASKI) | Potency (Es-2) | Potency (HeLa) | Potency (Hek293T) | Potency (JEG-3) | Potency (OV90) | Potency (PA-1) | Potency (SKOV3) | Potency (Tov-21-G) | Potency (Tov112D)

C=C1C(=O)O[C@@H]2CC(C)=C([C@@H](C)CCCOC(C)=O)[C@@H](O)[C@H]12
inactive: Potency (C33A) | Potency (CAOV3) | outcome (CASKI) | Potency (Es-2) | Potency (HeLa) | Potency (Hek293T) | Potency (JEG-3) | Potency (OV90) | Potency (PA-1) | Potency (SKOV3) | Potency (Tov-21-G) | Potency (Tov112D)

COc1c(O)cc2c(c1O)C(=O)O[C@H](C)[C@H]2O
inactive: Potency (C33A) | Potency (CAOV3) | outcome (CASKI) | Potency (Es-2) | Potency (HeLa) | Potency (Hek293T) | Potency (JEG-3) | Potency (OV90) | Potency (PA-1) | Potency (SKOV3) | Potency (Tov-21-G) | Potency (Tov112D)

COCCCc1sc(-c2ccccc2)nc1C(=O)Nc1ccccc1-c1nc2cc(CN3CCCC3)cnc2s1
inactive: Potency (C33A) | Potency (CAOV3) | outcome (CASKI) | Potency (Es-2) | Potency (HeLa) | Potency (Hek293T) | Potency (JEG-3) | Potency (OV90) | Potency (PA-1) | Potency (SKOV3) | Potency (Tov-21-G) | Potency (Tov112D)

CC(C)=CCC/C(C)=C/CO[C@@H]1O[C@H](CO[C@@H]2OC[C@](O)(CO)[C@H]2O)[C@@H](O)[C@H](O)[C@H]1O
inactive: Potency (C33A) | Potency (CAOV3) | outcome (CASKI) | Potency (Es-2) | Potency (HeLa) | Potency (Hek293T) | Potency (JEG-3) | Potency (OV90) | Potency (PA-1) | Potency (SKOV3) | Potency (Tov-21-G) | Potency (Tov112D)

CCC(C)C(C(=O)O)N1Cc2c(OCC=C(C)C)c(C)c(OC)c(C(=O)O)c2C1=O (stereo not given)
inactive: Potency (C33A) | Potency (CAOV3) | outcome (CASKI) | Potency (Es-2) | Potency (HeLa) | Potency (Hek293T) | Potency (JEG-3) | Potency (OV90) | Potency (PA-1) | Potency (SKOV3) | Potency (Tov-21-G) | Potency (Tov112D)

CC1C2=CC(=O)OC2(O)CC2C1C(O)CC1C(C)(CO)CCCC21C (stereo not given)
inactive: Potency (C33A) | Potency (CAOV3) | outcome (CASKI) | Potency (Es-2) | Potency (HeLa) | Potency (Hek293T) | Potency (JEG-3) | Potency (OV90) | Potency (PA-1) | Potency (SKOV3) | Potency (Tov-21-G) | Potency (Tov112D)

CS(=O)(=O)c1ccccc1N1CCN(c2nc3c(c(=O)[nH]2)CSCC3)CC1
inactive: Potency (C33A) | Potency (CAOV3) | outcome (CASKI) | Potency (Es-2) | Potency (HeLa) | Potency (Hek293T) | Potency (JEG-3) | Potency (OV90) | Potency (PA-1) | Potency (SKOV3) | Potency (Tov-21-G) | Potency (Tov112D)

CNc1nc(Cc2ccccc2)nc2c1CCNC[C@@H]2C
inactive: Potency (C33A) | Potency (CAOV3) | outcome (CASKI) | Potency (Es-2) | Potency (HeLa) | Potency (Hek293T) | Potency (JEG-3) | Potency (OV90) | Potency (PA-1) | Potency (SKOV3) | Potency (Tov-21-G) | Potency (Tov112D)

CC1=C2C3OC(=O)C(C)C3(O)CCC2(C)CCC1 (stereo not given)
inactive: Potency (C33A) | Potency (CAOV3) | outcome (CASKI) | Potency (Es-2) | Potency (HeLa) | Potency (Hek293T) | Potency (JEG-3) | Potency (OV90) | Potency (PA-1) | Potency (SKOV3) | Potency (Tov-21-G) | Potency (Tov112D)
